Sampled rows, rich in hits. Any-hit rate of the full collection: about 3.7%.
tim23-1 inh: growth inhibitors of tim23-1 mutant yeast; inhibition, % at 20 µM; 330,000 tested, 1.3% active; S. cerevisiae tim23-1 growth, BacTiter-Glo luminescence, 24 h; AID 463212;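 active = growth inhibition of the mutant yeast at or above 50%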;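 also: temperature-sensitive mutant grown at 25 °C; plate controls were DMSO-treated mutant yeast for no effect and medium wells lacking yeast for full effect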
tim10-1 inh: growth inhibitors of tim10-1 mutant yeast; inhibition, % at 20 µM; S. cerevisiae tim10-1 ts strain growth, BacTiter-Glo, 24 h; 330,000 tested, 2.2% active; AID 463190;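 active = inhibition of at least 40%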;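 also: mutant grown at 25 °C; 0% = DMSO wells with yeast and 100% = wells holding no yeast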
Rce1 inhib: blocks yeast Ras-converting enzyme. Q03530. yeast membranes, quenched prenylated peptide cleavage fluorescence. calls only. 290,000 tested, 0.27% active;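 active = fall in fluorescence gain of 50% or more versus controls, with final raw signal at or below 3038400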;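 also: plate controls were neutral control wells for no effect and wells lacking membranes for full effect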
Target sequence (Q03530 whole entry, looked up): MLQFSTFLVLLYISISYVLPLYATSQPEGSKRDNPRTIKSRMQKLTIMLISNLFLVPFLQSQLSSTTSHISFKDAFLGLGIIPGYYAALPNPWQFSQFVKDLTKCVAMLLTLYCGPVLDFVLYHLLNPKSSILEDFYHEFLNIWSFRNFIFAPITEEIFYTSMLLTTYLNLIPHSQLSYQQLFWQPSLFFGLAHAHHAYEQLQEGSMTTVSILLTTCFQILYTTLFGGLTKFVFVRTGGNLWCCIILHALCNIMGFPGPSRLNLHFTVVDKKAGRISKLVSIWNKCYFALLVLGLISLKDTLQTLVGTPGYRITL
TIM10 inh: inhibits growth of TIM10 yeast strain; inhibition, % at 10 µM; 330,000 tested, 1.4% active; S. cerevisiae TIM10 strain growth, BacTiter-Glo luminescence, 24 h;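 active = inhibition of 40% or more at the single tested concentration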;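 also: wild-type TIM10 isogenic control strain grown at permissive 25 °C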
PfHsp90 set2: growth inhibition of yeast expressing Plasmodium Hsp90. S. cerevisiae expressing PfHsp90, BacTiter-Glo ATP, 48 h; yeast lacking PDR1 and PDR3 efflux regulators. inhibition, % at 9.4 µM. 310,000 tested, 0.32% active. AID 504621;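 active = every replicate shows inhibition above about 80%, whatever the replicate mean, limit read from the data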;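 also: 0% = DMSO neutral controls and 100% = 20 µM radicicol positive controls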
TIM10 conf: confirmation of TIM10 yeast growth inhibitors. shares compounds with TIM10 inh. S. cerevisiae tim10 strain growth, BacTiter-Glo luminescence, 24 h. inhibition, % at 10 µM. 4,600 tested, 63% active;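 active = inhibition of yeast growth at or above a set limit in either of two replicates at 10 µM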;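 also: this counterscreen used the strain with wild-type TIM10; 0% = yeast with DMSO and 100% = medium wells lacking yeast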
Active calls of the source: *; i = inactive; . = no result shown.

SMILES	tim23-1 inh	tim10-1 inh	Rce1 inhib	TIM10 inh	PfHsp90 set2	TIM10 conf
O=C(O)CC(Cc1ccc(Cl)cc1)C(=O)NCc1ccccc1 (stereo not given)	24.9	10.9	i	-4.5	19.3	.
Cc1cc(Cl)ccc1OCC(=O)NNC(=O)c1cccnc1	1.8	-22.0	.	80.1*	-32.1	-7.1
CCc1ccccc1NC(=O)c1ccc(OCc2c(C)noc2C)cc1	20.2	21.5	.	3.2	16.4	.
COc1cc2c(cc1OC)C(C)=NCC2	7.6	11.9	i	1.2	-4.9	.
Oc1[nH]c2ccccc2c1N=Nc1ccc(C(F)(F)F)cn1	24.7	26.0	i	53.3*	10.8	29.3
COc1ccc(CNCCC(c2ccc(OC(C)C)cc2)c2ccccc2OC)cc1 (stereo not given)	15.3	1.8	i	24.5	-11.9	.
C=CCn1c(C(C)NC(=O)COC)nc2ccccc21 (stereo not given)	2.7	-3.0	i	96.7*	21.2	-18.9
O=C(c1ccccc1O)N1N=C(c2ccccc2)CC1(O)C(F)(F)F (stereo not given)	33.7	29.1	i	45.9*	16.2	4.4
C=CCNC(=S)N/N=C/c1ccc(-c2ccc(OC)cc2)o1	17.2	15.3	i	41.6*	-34.1	36.4*
O=C(N/N=C/c1ccc([N+](=O)[O-])o1)c1sc2ccccc2c1Cl	46.8	25.2	i	69.4*	103.5*	64.7*
COC(=O)N1C(=O)[C@](CC(C)C)(c2ccccc2)N1C(=O)OC	.	.	i	.	0.8	.
O=C(Nc1ccncc1)c1cn(-c2ccccc2)nc1-c1cccs1	17.0	34.2	.	43.9*	.	53.5*
c1ccc(OCCN2CCN(C(c3ccccc3)c3ccccc3)CC2)cc1	41.0	25.4	i	41.9*	3.0	46.9*
c1ccc(/N=C2\N=C(Nc3ccccn3)c3ccccc32)nc1	47.8	33.4	i	45.8*	-1.8	29.2
CC(c1ccco1)N(C(=O)c1ccccc1NS(=O)(=O)c1cc([N+](=O)[O-])ccc1Cl)c1ccccn1 (stereo not given)	39.6	39.2	i	45.1*	-10.2	33.5*
COc1ccccc1CNC(=O)COC(=O)Cn1cnc2ccccc21	1.2	-3.7	i	-3.0	6.5	.
CCN1CCN(C(=O)c2cc3cc4cc(OC)ccc4nc3s2)CC1	5.3	6.2	i	-6.0	-22.3	.
COC(=O)CCCCCN1C(=O)/C(=C\c2ccncc2)SC1=S	43.3	13.4	i	41.8*	-12.8	28.4*
Cc1ccc(C(=O)N/C(=C\c2ccccc2F)c2nc(=S)[nH][nH]2)cc1	21.4	21.6	i	21.1	-17.7	.
O=S(=O)(c1ccc2c(c1)OCCO2)N1CCN(Cc2ccccc2)CC1	48.8	25.9	i	43.1*	-6.4	29.5
O=C(N/N=C/c1ccc2c(c1)OCO2)c1cccs1	49.6	27.9	i	57.2*	-19.8	47.6*
CCNC(=S)N/N=C/c1cn(Cc2ccc(F)cc2)c2ccccc12	40.5	31.8	i	43.4*	9.1	50.7*
O=C(Nc1cc(Oc2ccc(Cl)cc2)cc([N+](=O)[O-])c1)c1ccco1	39.7	31.6	i	64.8*	-61.9	-12.8
NC(=O)CC(NC(=O)c1cccc(Br)c1)c1ccc(NCCN2CCOCC2)c([N+](=O)[O-])c1 (stereo not given)	-5.3	7.3	i	42.8*	.	-11.6
CC(C)[C@H](NC(=O)C1CCN(S(=O)(=O)c2ccc(F)cc2)CC1)C(=O)N1CCCCCC1	9.1	2.3	i	1.4	-9.6	.
SMILES	tim23-1 inh	tim10-1 inh	Rce1 inhib	TIM10 inh	PfHsp90 set2	TIM10 conf
Cc1ccc(C(=O)NCc2ccncc2)cc1S(=O)(=O)N1CCCCC1	-12.0	-22.8	i	-14.3	-11.2	.
COc1ccc(/C=N/Nc2ncnc3scc(-c4ccccc4)c23)cc1OC	26.2	31.8	i	57.9*	-2.4	43.8*
CCc1cccc(CC)c1NC(=S)NC(C)c1ccccc1 (stereo not given)	26.1	38.5	i	52.6*	-18.4	38.8*
CN(C(=O)c1cnc(N2CCN(c3ncccn3)CC2)c2ccccc12)c1ccc(Cl)cc1	10.9	37.8	i	51.6*	-6.5	27.5*
COc1ccc(Oc2c(-c3ccc(O)cc3O)n[nH]c2C)cc1	3.5	20.4	i	5.6	9.2	.
COc1ccccc1NC(=O)COC(=O)c1oc2ccccc2c1C	8.3	13.9	i	5.5	-3.8	.
COc1c(C)cc(S(=O)(=O)NCCN2CCOCC2)c(C)c1C	7.4	2.4	i	-4.3	-33.0	.
COc1ccc(N2C(=O)CC(Sc3nnnn3-c3ccc(F)cc3)C2=O)cc1 (stereo not given)	26.1	35.0	i	31.7	28.6	.

Screening results as filed in PubChem BioAssay.
